D2 antag: HTS Assay for Allosteric Antagonists of the Human D2 Dopamine Receptor: Primary Screen for Antagonists | HEK293 TREx D2 cells, calcium flux, dopamine EC80 | AID 485344, 2010 | 340,000 tested, 2% active | inhibition, % at 10 µM; in the data active means inhibition above about 30%; inactive means below that, where a call was filed; further: 0% is about no effect
Target sequence (P14416 whole entry, looked up): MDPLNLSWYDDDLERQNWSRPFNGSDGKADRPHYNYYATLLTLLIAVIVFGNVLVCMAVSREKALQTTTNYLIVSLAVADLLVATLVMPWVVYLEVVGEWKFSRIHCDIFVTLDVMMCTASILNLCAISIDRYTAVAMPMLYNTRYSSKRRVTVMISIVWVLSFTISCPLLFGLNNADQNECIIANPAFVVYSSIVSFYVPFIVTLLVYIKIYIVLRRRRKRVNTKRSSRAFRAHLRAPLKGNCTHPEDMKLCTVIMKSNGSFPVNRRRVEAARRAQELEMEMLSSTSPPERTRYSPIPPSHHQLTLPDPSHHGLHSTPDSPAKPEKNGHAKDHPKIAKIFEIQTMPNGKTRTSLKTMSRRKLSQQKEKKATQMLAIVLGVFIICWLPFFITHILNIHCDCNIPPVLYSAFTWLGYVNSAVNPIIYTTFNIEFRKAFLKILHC
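Tetracycline-induced HEK293 TREx cells expressing D2 receptor forced-coupled to calcium signalling, loaded with no-wash calcium dye. Compounds added and calcium flux read 180 s, then dopamine added at EC80 and read a further 180 s.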
D2 ag-1: Beta-Arrestin HTS for Positive Allosteric Modulators of the Human D2 Dopamine Receptor: Agonists. activation, % (no concentration beside the values). DiscoveRx PathHunter D2 beta-arrestin, luminescence, 90 min; 100% = 57 uM dopamine signal. AID 624465, 2012. 360,000 tested, 0.084% active; in the data active means activation above about 40%; inconclusive means between about 15% and that limit
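DiscoveRx PathHunter D2 beta-arrestin cells (2,100/well) attached overnight, then compound-stimulated 90 min at 37 C in HBSS/10 mM HEPES/0.1% Tween-20 buffer; beta-galactosidase complementation read by luminescence after 1 h at ambient temperature. Dopamine 57 uM final (EC100) as control.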
D2 PAM-1: Beta-Arrestin HTS for Positive Allosteric Modulators of the Human D2 Dopamine Receptor: Potentiators | AID 624464, 2012 | DiscoveRx D2 beta-arrestin cells, luminescence, 90 min; 100% = 57 uM dopamine signal | 360,000 tested, 0.23% active | potentiation, % (test concentration not listed) | D(2) dopamine receptor (Homo sapiens), P14416; in the data active means potentiation above about 50%; inconclusive means mostly about 30% to 49%
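PathHunter D2 cells, attached overnight at 37 deg C, received compound in DMSO plus dopamine at EC20 (50 nM final) for 90 min at 37 deg C. Beta-arrestin recruitment was read as luminescence after 1 h with detection reagent at ambient temperature.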
D2 ag-2: HTS Assay for Allosteric Agonists of the Human D2 Dopamine Receptor: Primary Screen for Agonists. activation, % at 2 µM. D(2) dopamine receptor (Homo sapiens), P14416. HEK293 T-REx D2 cells, calcium flux agonist mode. 340,000 tested, 0.53% active;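 active means activation over 3 SD above normal in the single-dose calcium agonist read, cut at about 30% in these data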; further: 0% is about no effect
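Tetracycline-induced HEK293 T-REx cells with force-coupled D2 receptor, plated overnight at 30 C, loaded with no-wash calcium dye. After a 10 s baseline, compound was pin-added and calcium flux read kinetically for 180 s; calcium rises flagged agonists.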
D2 PAM-2: HTS Assay for Positive Allosteric Modulators of the Human D2 Dopamine Receptor: Primary Screen for Potentiators | D(2) dopamine receptor (Homo sapiens), P14416 | HEK293 T-REx D2, calcium flux, EC20 dopamine potentiation | potentiation, % at 10 µM | 340,000 tested, 0.34% active;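 active means potentiation over 3 SD above the plate norm, cut at about 30% in these data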; further: 0% is about no effect
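Potentiation of an EC20 dopamine calcium response is measured in a force-coupled, tetracycline-inducible Hek293 Trex D2 line. Compound-only kinetic reads over 180 s flag agonists before dopamine addition.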
* marks the source's active call; other numbers are inactive results; u = inconclusive; x = not tested or not shown; ! = not confirmed by another sample. This is a sample that favours compounds with a hit; in the whole collection about 2.4% have one here.

SMILES	D2 antag	D2 ag-1	D2 PAM-1	D2 ag-2	D2 PAM-2
CC(NC(=O)Cn1cccc1C(=O)c1ccccc1)c1ccc2c(c1)OCCO2 (stereo unspecified)	9.4	-1.5	-6.1	-0.1	33.7*
COC(=O)C1Sc2[nH]c(=O)sc2C(c2ccc(Cl)cc2)C1C(=O)OC (stereo unspecified)	37.6*	-3.2	-2.3	-1.0	4.6
COc1ccccc1NC(=O)c1ccc(NC(=O)c2ccc(=O)[nH]c2)cc1	-44.9	-2.4	-1.1	0.3	6.2
Cc1ccc2c(c1)N(C(=O)CCC(=O)NCc1cccs1)CC(C)O2 (stereo unspecified)	x	x	x	-1.0	-19.5
Cc1sc(NC(=O)c2cccs2)c(C(=O)OC(C)C)c1C	31.3*	-6.0	-2.0	0.8	-4.8
Nc1ccc(O)cc1C(=O)OCC(=O)c1ccc(C2CCCCC2)cc1	-6.6	12.8	76.8*	0.4	-3.7
O=C(CSc1nc2c([nH]c3ccccc32)c(=O)n1-c1ccc(Cl)cc1)NC1CCCCC1	x	x	x	0.4	2.3
CC1CCCN(CCOCCOc2ccc(Br)cc2Cl)C1 (stereo unspecified)	51.6*	0.3	-41.5	0.7	-27.4
CSc1cccc(NC(=O)Nc2ccccc2OCc2cc(=O)n3cc(C)ccc3n2)c1	x	x	x	-0.4	x
CCn1cc([N+](=O)[O-])c(C(=O)Nc2ccn(Cc3ccccc3F)n2)n1	3.7	-1.0	-2.1	-0.1	2.0
CN(CC1CCN(CCc2cccc(C(F)(F)F)c2)CC1)C(=O)c1ccc(F)cc1	58.3*	5.3	-25.7	-0.3	-19.5
Oc1ccccc1N=Cc1c(O)ccc2ccccc12	-2.4	8.1	-7.1	24.1	14.7
Cc1c(CN2CCCC(C(=O)Nc3cccc(-n4cccn4)c3)C2)cnn1C (stereo unspecified)	46.6*	-3.2	-19.4	-3.1	-17.5
CC(NC(=O)CN(C)CC(=O)Nc1ccc(F)c(F)c1F)c1ccccc1 (stereo unspecified)	49.4*	-1.3	1.9	1.8	1.8
C=CCNC(=O)c1onc(CSc2ccccn2)c1C(=O)NCC=C	4.5	-0.5	-8.7	0.5	-6.9
Cc1ccccc1CNC(=O)C(C)n1nc(C)n2c(cc3occc32)c1=O (stereo unspecified)	x	x	x	x	-1.0
CC(OC(=O)c1cccc(-n2cnnn2)c1)C(=O)NCc1ccccc1 (stereo unspecified)	-21.1	1.3	-6.0	0.2	2.6
COc1ccc(CC(=O)Nc2ccc(-c3noc(-c4cc(OC)c(OC)c(OC)c4)n3)cc2)cc1	-24.9	3.1	-15.8	-0.3	42.2*
COc1ccc(C(=O)NCC(C)C)c(OC)c1	-6.3	-0.6	-3.1	0.9	44.3*
COc1ccccc1Nc1nn2c(=O)c3ccc(C(=O)NCc4ccc(F)cc4)cc3nc2s1	x	x	x	0.9	1.6
COC(=O)c1ccc(NC(=O)Cn2nc(C(=O)Nc3ccc(C)cc3)ccc2=O)cc1	30.0*	-3.7	-1.8	-0.7	-1.5
COc1ccc(-c2csc(NC(=O)CN3C(=O)NC4(CCCC4)C3=O)n2)cc1	38.3*	0.6	1.9	0.0	-14.5
O=c1oc(-c2ccc(O)c(O)c2)cc2cc(O)cc(O)c12	x	u	51.3*	x	x
O=C(Nc1ccc(OC(F)(F)F)cc1)C1CC(=O)N(Cc2ccco2)C1 (stereo unspecified)	47.3*	-4.9	5.9	-2.3	0.1
COc1ccc(OCC(=O)Nc2ccc(NC(=O)c3cccs3)cc2)cc1	-10.5	-0.4	-5.8	-0.7	32.5*
SMILES	D2 antag	D2 ag-1	D2 PAM-1	D2 ag-2	D2 PAM-2
COc1cc(C(=O)O)nc2ccc([N+](=O)[O-])cc12	38.4*	3.6	-1.4	2.1	1.7
Cc1c(C)c2c(OCC(=O)NCC(=O)NCC(=O)O)cc3c(c2oc1=O)CCC(C)(C)O3	-4.4	0.2	2.3	-0.5	30.2*
CC(C)CNS(=O)(=O)c1ccc(OCC(=O)Nc2ccc3c(c2)OCCO3)cc1	18.3	-18.7	-0.4	-3.0	-2.2
Cc1cccc(-c2nc(SCc3cc(=O)c4cccc(F)c4[nH]3)n[nH]2)c1	x	x	x	-0.6	0.5
O=[N+]([O-])c1ccccc1/C=C/CN1CCCCC1	36.4*	5.6	-19.6	0.3	-17.9
O=C(NCCc1ccccc1)c1ccc(NC(=O)C2CCC2)cc1	x	-0.3	-2.9	x	x
CN(Cc1ccc(Cl)c(Cl)c1)C(=O)C1CC(=O)N(c2ccc3c(c2)OCCO3)C1 (stereo unspecified)	x	2.0	-9.0	x	x
CCOC(=O)c1ccc(NC(=O)C2CCCN(c3ccc(Sc4ccc(C)cc4)nn3)C2)cc1 (stereo unspecified)	x	x	x	0.9	11.9
O=[N+]([O-])c1ccc(N/N=C/c2ccccc2O)cc1	35.8*	10.3	-27.5	4.0	3.5
N#Cc1ccccc1OCC(=O)Nc1cc(S(=O)(=O)N2CCCCC2)ccc1N1CCOCC1	x	-3.3	-17.6	x	x
N#C/C(=C\C=C\c1ccccc1)C(=O)NCc1ccco1	36.9*	-2.0	5.4	-1.3	-5.4
COc1ccc(C2(c3ccc(OC)cc3)NC(=O)N(CC(=O)NCC(C)c3ccccc3)C2=O)cc1 (stereo unspecified)	67.8*	-1.9	2.7	5.3	-4.1
O=C(NC1=C(Nc2ccc(Cl)cc2)C(=O)c2ccccc2C1=O)c1ccccc1	7.1	11.7	51.2*	-1.4	0.7
O=[N+]([O-])c1ccccc1/C=C/CN1CCN(Cc2ccc3c(c2)OCO3)CC1	31.5*	2.8	-77.6	2.5	-22.4
COc1cc(/C=C2/SC(=S)N(Cc3ccccc3)C2=O)cc(Cl)c1O	-11.9	-1.6	-5.7	71.6*	-20.5
COc1ccc2sc(N(CCN(C)C)C(=O)/C=C/c3cccs3)nc2c1	35.8*	2.5	-16.6	0.0	-23.2
CCOc1ccc(CNC(=O)C2CCCN(S(C)(=O)=O)C2)cc1OC (stereo unspecified)	52.1*	-0.7	-7.1	0.3	4.3
Cc1cc(Oc2ccc(=O)n(C)n2)nc(SCCOc2ccccc2)n1	-2.9	-0.5	-0.8	-0.1	0.2
COc1ccc(CCC(=O)NC2CC(=O)N(c3ccc(C)cc3)C2)cc1 (stereo unspecified)	x	x	x	0.4	-5.8
COc1ccc(C(O)c2ncc(-c3ccccc3Cl)[nH]2)cc1 (stereo unspecified)	x	-1.2	-13.0	x	x
CCn1c(=O)c(C(=O)NNC(=O)c2cccc(Cl)c2)c(O)c2ccccc21	11.7	4.6	-2.6	17.9	45.5*
Cn1c(=O)n(C/C=C/c2ccccc2)c(=O)c2c1nc1n2CCN1c1ccccc1	x	x	x	0.0	5.3

Assay outcomes deposited in PubChem by National Center for Advancing Translational Sciences (NCATS).
